ssDAF-12 act – S. stercoralis DAF-12 activation, primary screen; HEK293 ssDAF-12/GRIP1 lit1-tk-luc reporter, luminescence; % of 3 µM dafachronic acid response; activation, % at 6.8 µM; actives 1% (n = 370,000); AID 652126;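 active means activation above the mean over all tested compounds plus 3 SD, cut at about 0.9% in these data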;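 further: 0% = DMSO-only wells and 100% = 3 µM delta7-dafachronic acid wells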
hgDAF-12 ag – hgDAF-12 agonism, primary luciferase screen; HEK293 GAL4-hgDAF12 UAS-luciferase reporter, agonist luminescence; normalized to butyrate control; activation, % at 6.8 µM; actives 1.8% (n = 370,000);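 active means activation above a cutoff set at the mean of all screened compounds plus 3 SD, cut at about 10% in these data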;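 further: 0% = DMSO wells and 100% = sodium butyrate wells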
SMARCA2 act – activators of SMARCA2 function; MG213 cells, MMTV-luciferase reporter, dexamethasone, overnight; activation, % at 9.1 µM; actives 1% (n = 370,000); AID 652017; in the data active means activation above about 7.8%;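 further: 0% = vehicle wells and 100% = reference activator wells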
hcDAF-12 act – H. contortus DAF-12 activation, primary screen. actives 1.4% (n = 370,000). AID 652067. activation, % at 6.8 µM. HEK293 hcDAF-12 lit1-tk-luc reporter, luminescence; 0% DMSO, 100% Δ7-dafachronic acid;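 active means activation above the mean of all tested compounds plus 3 SD, cut at about 5.5% in these data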;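 further: 100% = response to 3 µM Δ7-dafachronic acid high control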
DAX1 inh-1 – inhibitors of DAX1 repression of SF-1 activated StAR promoter | HEK293T StAR-luciferase reporter, SF-1/DAX-1 repression relief | inhibition, % at 6.8 µM | actives 1.1% (n = 370,000) | AID 652010;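 active means inhibition above the mean over all tested compounds plus 3 SD, cut at about 3.6% in these data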;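 further: 0% = DAX-1 cells with DMSO and 100% = cells lacking DAX-1 with DMSO; higher inhibition means more luminescence from relief of DAX-1 repression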
DAX1 inh-2 – NR0B1 (DAX1) inhibition; P51843; HEK293 Gal4-DAX1 luciferase reporter, luminescence; inhibition, % at 6.75 µM; actives 0.99% (n = 340,000); AID 504766;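 active means inhibition above the mean over all tested compounds plus 3 SD, cut at about 4.2% in these data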;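 further: 0% = DAX1-transfected cells with DMSO and 100% = empty-vector control cells with DMSO; inhibition shows as a rise in luminescence from relieved DAX1 repression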
Target sequence (P51843 207-470 limits assumed): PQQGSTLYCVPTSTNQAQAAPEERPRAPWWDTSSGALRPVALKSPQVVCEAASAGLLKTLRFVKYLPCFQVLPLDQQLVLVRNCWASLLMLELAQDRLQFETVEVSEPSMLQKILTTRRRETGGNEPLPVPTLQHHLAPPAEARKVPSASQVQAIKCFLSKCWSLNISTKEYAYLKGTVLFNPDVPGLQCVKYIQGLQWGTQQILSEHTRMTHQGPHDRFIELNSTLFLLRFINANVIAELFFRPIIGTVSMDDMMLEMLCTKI
SMARCA2 conf – SMARCA2 activation, confirmation screen; MG213 cells, MMTV-luciferase with dexamethasone, luminescence, overnight; MG213 cells expressing E1A, Rb sequestered; DMSO wells 0%, reference activator 100%; actives 30% (n = 3,500); activation, % at 9.1 µM; shares compounds with SMARCA2 act;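 active means activation above its plate's cutoff, the mean activation of tested wells plus 3 SD, cut at about 7.9% in these data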
GAL4-VP16 Luc – activates GAL4-VP16 luciferase, flagging SMARCA2 activator hits; actives 41% (n = 3,500); activation, % at 9.1 µM; HEK293 GAL4-VP16 pG5luc reporter, luciferase luminescence; scaled: DMSO wells 0%, SAHA wells 100%; shares compounds with SMARCA2 act; AID 686939;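 active means activation above the solvent-only control well mean plus 3 SD, averaged across control plates, cut at about 5.2% in these data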
Active calls of the source: *; . = not tested or not shown. This is a sample that favours compounds with a hit; in the whole collection about 4.8% have one here.

SMILES	ssDAF-12 act	hgDAF-12 ag	SMARCA2 act	hcDAF-12 act	DAX1 inh-1	DAX1 inh-2	SMARCA2 conf	GAL4-VP16 Luc
Nc1ccccc1-c1nnc(-c2ccc(-c3ccccc3)cc2)o1	0	10	9.2*	3	2	1	14*	11*
COc1ccc(S[C@]2(C(=O)N3CCCC3)CC(=O)N(C(=O)Nc3ccc(C)c(Cl)c3)[C@@H]2c2ccc(OC)cc2)cc1	-1	-1	-1	-1	0	.	.	.
CC(C)(C)c1ccc(-c2nnc(SCC(=O)NC3CC3)o2)cc1	-1	8	9.0*	2	3	0	0	5.5*
CN(C)c1ccc(-c2noc(C3CCN(S(=O)(=O)c4cccc(C(=O)O)c4)CC3)n2)cc1	-1	-1	9.7*	-1	0	-1	4	-2
CC(C)(C)N1NC(=O)Nc2ccccc2C1=O	-1	1	9.6*	-2	-1	1	-3	0
CC(C)c1cc(C(=O)NCc2ccco2)no1	-1	6	9.0*	0	2	0	8	7.3*
c1ccc2c(c1)CCCN2c1nc(N2CCOCC2)nc(N2CCOCC2)n1	0	0	-2	0	-1	1	.	.
O=C1ON(Cc2ccccc2)C(c2ccccc2)N1c1ccccc1 (configuration not stated)	-1	-1	11*	1	1	2	-2	0
Cn1cccc1CC(=O)NNC(=S)Nc1ccccc1Cl	-1	3	8.3*	-2	0	1	-2	4
OCCN1CN(c2ccccc2)C(=S)N(c2ccccc2)C1	-2	-1	-8	0	3	.	.	.
CC(C)NC(=O)N[C@H]1C[C@@H]2O[C@@H](CO)CC[C@@H]2O[C@@H]1CCc1ccc(-c2ccccc2F)cc1	0	-2	-3	-2	0	.	.	.
NC(=O)c1ccc(-c2ncc(-c3ccccc3)o2)cc1	0	8	18*	4	3	-4	17*	11*
O=S1(=O)c2ccc(Br)cc2OC[C@H](Cc2ccccc2)N1Cc1cn(Cc2ccc(C(F)(F)F)cc2)nn1	-1	-1	-1	2	0	.	.	.
COc1ccc(-c2csc(Nc3cccnc3)n2)cc1OC	-1	1	0	-2	-1	-1	.	.
Oc1ccccc1-c1nnc(-c2ccc(C(F)(F)F)cc2)o1	0	6	9.9*	-1	0	1	4	6.9*
Cc1cc(C(=O)O[C@H]2CCC[C@]3(C(=O)N(Cc4ccccc4)c4ccccc43)[C@H]2NC(=O)CCc2ccccc2)no1	-2	2	-5	-2	-1	.	.	.
COC(=O)c1sc(-c2ccccc2)cc1NC(=O)C1CC1	0	-2	8.9*	0	-1	1	-4	2
COc1ccc2c(c1OC)C(=O)N1c3ccccc3COC21 (configuration not stated)	0	8	8.2*	2	2	2	8.9*	9.3*
c1ccn2c(c1)nc1c2nc2ccccn21	1.1*	13*	12*	1	2	3	5	4
Cc1ncoc1C(=O)Nc1ccc2c(c1)OCCO2	-1	-2	-4	0	0	0	.	.
O=C(CCn1nnc(-c2cccs2)n1)N1CCCCC1	-1	5	9.0*	-1	2	.	3	-1
COc1ccc(S(N)(=O)=O)cc1C(=O)OCC(=O)N1c2ccccc2NC(=O)C1(C)C	0	2	-1	1	0	0	.	.
COc1ccc(C(=O)CSc2nnc(-c3cccs3)o2)cc1OC	-2	-1	-4	0	0	.	.	.
Cc1ccc(-n2nc3c(c2NC(=O)c2ccco2)CS(=O)(=O)C3)cc1C	-1	1	8.8*	0	-2	0	4	1
CC(C)C[C@H]1COc2cc(Br)ccc2S(=O)(=O)N1Cc1cccc(Cl)c1	-1	4	1	0	1	.	.	.
SMILES	ssDAF-12 act	hgDAF-12 ag	SMARCA2 act	hcDAF-12 act	DAX1 inh-1	DAX1 inh-2	SMARCA2 conf	GAL4-VP16 Luc
CCCC(=O)N/N=C1\CS(=O)(=O)N(C)c2ccsc21	0	0	-3	1	0	0	.	.
Cc1ccccc1NC(=O)/C(C#N)=C/c1ccsc1	0	6	7	5	1	3	.	.
CC(=O)c1cccc(NC(=O)NC2CCCCCCC2)c1	-1	0	1	3	0	1	.	.
Cc1ccc2c(c1)/C(=N/OC(=O)c1ccc(F)cc1)CCS2	0	4	-5	1	0	1	.	.
CN(C)[C@H]1CCN(c2ccc3c(c2)OCCCN(C2CC2)S3(=O)=O)C1	0	1	-3	-1	-1	.	.	.
COc1ccc(Nc2nc(-c3ccccc3)nc3ccccc23)c(OC)c1	-1	0	0	-1	-1	0	.	.
O=C(/C=C/c1ccco1)Nc1nnc(-c2ccco2)s1	0	3	3	0	1	1	.	.
COc1ccccc1NC(=S)N/N=C/c1cccc(C)c1	-1	7	1	0	1	1	.	.
COc1ccc(OC)c(CN2C(=O)CCCC2(C)c2nnnn2C2CCCC2)c1 (configuration not stated)	-1	3	-2	0	0	.	.	.
Cc1cc(Cl)c2oc(C(=O)N3CCN(c4cccc(C)n4)CC3)c(C)c2c1	-1	8	11*	2	1	1	7	15*
O=C(NCc1cccs1)c1noc2c1CCCC2	-2	5	2	-1	0	-1	.	.
COC(=O)[C@]12C[C@H](CC(=O)N3CCOCC3)C(=O)N(Cc3cccc4ccccc34)C1=C[C@H](COCc1ccccc1)O[C@@H]2C	-1	-1	0	-2	-1	.	.	.
Cc1cc(C)c(C2=NOC3c4ccccc4OCC23)c(C)c1 (configuration not stated)	-1	2	-3	-3	0	.	.	.

Source: PubChem
